Shown are actives, neighbours in structure and some others; about 21% of the full set was active somewhere.
IL1B secr inh – qHTS for Inhibitors of Inflammasome Signaling: IL-1-beta AlphaLISA Primary Screen | AID 743279, 2014 | THP-1 LPS/ATP IL-1B secretion, AlphaLISA, 16 h; active compounds read low | activity change, % at 57.5 µM | 4.7% of 360,000 active; in the data active = activity change below about -50%; inconclusive = mostly about -30% to -49%; note: % is set by controls: 0 for no effect and ±100 for the full control effect
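THP-1 cells pretreated 1 hr with compounds (up to 57.5 uM final), then stimulated with LPS (250 ng/mL final) plus ATP (1.25 mM final); secreted IL-1B measured by AlphaLISA after 16 hr, decreased signal indicating inhibition.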
DRD3 agonist – qHTS of D3 Dopamine Receptor Agonist: qHTS; D(3) dopamine receptor (Homo sapiens), P35462; D3R DiscoveRx beta-arrestin cells, luminescence, 90 min; max activation, %; 0.58% of 410,000 active; AID 652048, 2013; in the data active = max activation above about 30%; note: 0% is about no effect
Target sequence (P35462 whole entry, looked up): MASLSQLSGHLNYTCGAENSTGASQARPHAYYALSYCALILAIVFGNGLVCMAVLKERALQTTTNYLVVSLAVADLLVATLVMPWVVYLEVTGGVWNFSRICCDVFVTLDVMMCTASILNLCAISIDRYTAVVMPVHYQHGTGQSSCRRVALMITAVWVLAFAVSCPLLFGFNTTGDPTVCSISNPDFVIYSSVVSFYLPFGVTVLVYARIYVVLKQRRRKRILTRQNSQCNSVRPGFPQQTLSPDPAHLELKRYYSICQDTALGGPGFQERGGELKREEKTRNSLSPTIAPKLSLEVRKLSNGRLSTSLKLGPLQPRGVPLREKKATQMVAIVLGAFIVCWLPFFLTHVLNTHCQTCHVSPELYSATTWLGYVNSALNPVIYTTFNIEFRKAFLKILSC
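Cells at 1500/well, incubated overnight, then treated with pinned compounds (dopamine as control) for 90 min at 37 degrees C. DiscoveRx reagent added for 30 - 60 minutes at room temperature; luminescence read.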
TDP1 cell noCPT – qHTS for Inhibitors of human tyrosyl-DNA phosphodiesterase 1 (TDP1): qHTS in cells in absence of CPT | DT40 Tdp1-/- hTDP1 cells, no CPT, ATP luminescence, 48 h | Potency, µM (top dose mostly 46.2 µM), without a hit: at the top dose activity change, negative = growth inhibition, most hits filed as inhibitors | 15% of 420,000 active | AID 686978, 2013; note: potency is the fitted concentration of half-maximal effect; % is set by controls: 0 for no effect and ±100 for the full control effect; nearly all actives have a fitted effect of over 55% in size
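Readout: luminescence from CellTiter-Glo after 30 min in the dark at RT. Cells: DT40 Tdp1-/- with stable hTDP1, 400/well. Exposure: compounds alone, ≥48 hr, 37 °C.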
DT40 TDP1 CPT – qHTS for Inhibitors of human tyrosyl-DNA phosphodiesterase 1 (TDP1): qHTS in cells in presence of CPT; chicken DT40 Tdp1-/-;hTDP1 cells + 20 nM CPT, ATP luminescence, 48 h; Potency, µM (top dose mostly 46.2 µM), without a hit: at the highest dose activity change, negative = growth inhibition, usual class: inhibitors; 12% of 420,000 active; note: potency is the fitted concentration of half-maximal effect; % is set by controls: 0 for no effect and ±100 for the full control effect; nearly all actives have a fitted effect of over 55% in size
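Cell growth measured by CellTiter-Glo luminescence after a minimum 48 h, 37 C compound exposure with 20 nM CPT in Tdp1-knockout DT40 cells stably expressing hTDP1, seeded 400/well; qHTS titration format.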
ClpP mod – qHTS Assay for Activators of ClpP | ATP-dependent Clp protease proteolytic subunit (Bacillus subtilis (strain 168)), P80244 | AID 651965, 2013 | 1.9% of 340,000 active | purified B. subtilis ClpP, FRET peptide cleavage, 20 min | Potency, µM (doses to about 57.5 µM), inactives show at the top dose activity change, negative = active; active = well fitted falling curve with a large enough effect; inconclusive = small, poorly fitted or top-dose-only effect; inactive = no such curve, though single readings can be large or run the other way; note: potency is the fitted concentration of half-maximal effect; the source files actives as falling curves though it sought activators and does not explain the sign; nearly all actives have a fitted effect of over 65% in size
Target sequence (P80244 whole entry, looked up): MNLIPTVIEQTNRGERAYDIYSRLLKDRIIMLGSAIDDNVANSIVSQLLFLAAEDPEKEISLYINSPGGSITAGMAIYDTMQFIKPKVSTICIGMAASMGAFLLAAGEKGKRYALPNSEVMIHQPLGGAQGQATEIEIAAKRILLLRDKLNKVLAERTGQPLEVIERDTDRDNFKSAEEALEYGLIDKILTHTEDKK
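FRET quenching reversal measured ClpP activation: 10 microg/mL B. subtilis ClpP at pH 8 with the FRET-FV decapeptide, read at 430 nm after 320 nm excitation. The 20-min minus 0-min signal was scaled between DMSO/no-enzyme wells and ADEP (5.8 microM final).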
DRD3 antagonist – qHTS of D3 Dopamine Receptor Antagonist: qHTS | D(3) dopamine receptor (Homo sapiens), P35462 | D3R cells, DiscoveRx beta-arrestin luminescence, antagonist mode; active compounds read low | max response, negative = inhibition, % | 2.5% of 360,000 active; in the data active = max response below about -50%; inconclusive = no clear call, values can overlap the other calls; note: % is set by controls: 0 for no effect and ±100 for the full control effect
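Cells expressing the human receptor were seeded at 1500 cells/well, incubated overnight at 37 degrees C in 5% CO2, then exposed to library compounds with dopamine controls for 90 minutes at 37 degrees C before luminescent detection.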
Starred values were filed as active, the others as inactive; ? = inconclusive; / = no result shown. Unless noted, calls come from the whole dose curve; as a rule, active = well fitted inhibition curve with a large enough effect; inconclusive = small, poorly fitted or top-dose-only effect; inactive = flat fitted curve, though single readings scatter.

SMILES | IL1B secr inh | DRD3 agonist | TDP1 cell noCPT | DT40 TDP1 CPT | ClpP mod | DRD3 antagonist
Cc1nc(N2CCN(c3ccccc3O)CC2)c2c(-c3ccccc3)csc2n1 | -62* | 32* | 16µM* | ? | / | 115
O=C(NCCNc1ccc(Cl)cc1[N+](=O)[O-])c1ccccc1F | -7 | -4 | 21µM* | -18% | 2% | -11
COC(=O)C1CCC(=O)N1C(c1ccc(OC)cc1)c1cc(OC)c(OC)c(OC)c1 (configuration not stated) | 26 | -12 | 1.3µM* | 1.5µM* | 2% | -10
Cc1occc1C(=O)N/N=C/c1c(O)ccc2ccccc12 | 125 | 15 | 1µM* | 0.65µM* | / | 13
COc1ccccc1-c1nc(NCCN2CCOCC2)c2ccccc2n1 | / | / | -28% | -28% | / | /
Cc1cc(C(=O)COc2ccc(C#N)cc2)c(C)n1CC1CCCO1 (configuration not stated) | -6 | -7 | 13µM* | 29µM* | / | -6
Cc1ccccc1NC(=S)N(CCN1CCCCC1)Cc1ccco1 | 16 | -17 | ? | -28% | / | -21
COc1cccc(N/C(SCc2cccc([N+](=O)[O-])c2)=C(/C#N)C(=O)NCc2cccs2)c1 | -55* | 1 | 16µM* | ? | 1% | -12
CCCCN(Cc1ccccc1)S(=O)(=O)c1cc(Br)cc2c1N(C(=O)C1CC1)CC2 | / | -2 | 9.2µM* | 9.2µM* | ? | /
CC(=O)Nc1ccc(NC(=O)COc2ccc(S(=O)(=O)N3CCCC3)cc2)cc1 | 8 | 3 | -13% | -3% | / | 4
CCOc1ccc(NC(=O)CSc2nnc(C)n2CC)cc1 | 20 | 5 | -1% | -5% | 1% | 27
CCc1c(C)nc(Nc2nc(C)c3cc(OC)ccc3n2)[nH]c1=O | ? | 2 | 21µM* | ? | 0% | 1
Cn1cc(CN2CCCC(CO)(Cc3cccc(Cl)c3)C2)cn1 (configuration not stated) | -16 | -9 | ? | -21% | -1% | -24
CC(C)N1CC(O)=C(c2nc3ccccc3c(=O)[nH]2)C1=N | ? | -8 | ? | -11% | 28µM* | -22
COC(=O)c1c(-c2ccc(Br)cc2)noc1N | -20 | -6 | -20% | -16% | -1% | 10
CSc1cccc(CN2CCCC(CO)(Cc3cccc(Cl)c3)C2)c1 (configuration not stated) | -8 | 0 | 12% | -5% | -1% | -3
CCN1CCN(C(c2cc3cccc(C)c3[nH]c2=O)c2nnnn2Cc2ccccc2)CC1 (configuration not stated) | -3 | 1 | -21% | -30% | ? | 12
CCCn1c(CN2CCN(C(=O)OCC)CC2)nc2cc(NC(=O)C(C)C)ccc21 | 0 | -5 | 12µM* | 21µM* | -4% | -3
COc1ccc(Cl)cc1C(=O)NC1CC(C)(C)NC(C)(C)C1 | 0 | 0 | 17% | -1% | -7% | 22
CCN(CC)S(=O)(=O)c1ccc2c3c(cccc13)C(=O)N2 | 50 | -7 | ? | -17% | -29% | -28
Cc1cccn2c(=O)c(C(=O)NCc3ccccc3Cl)c(O)nc12 | / | -7 | 23µM* | 16µM* | -1% | /
COc1ccc2oc(C(=O)Nc3nccs3)c(C)c2c1 | 6 | 6 | -20% | -5% | / | 5
CNC(=O)c1ccc(-c2sc3nc(N4CCOCC4)c4c(c3c2N)CCCC4)o1 | 5 | 10 | 15µM* | 21µM* | ? | 70
CCN(CC)c1ccc(CN2CCC(C(=O)NCc3ccc(C)cc3)CC2)cc1 | -2 | -10 | 15µM* | 15µM* | -4% | -12
COc1ncnc(-c2ccccc2)c1-c1ccccc1 | 10 | 2 | 15µM* | ? | -2% | 9
SMILES | IL1B secr inh | DRD3 agonist | TDP1 cell noCPT | DT40 TDP1 CPT | ClpP mod | DRD3 antagonist
Cc1ccccc1CC(=O)N1CCN(S(=O)(=O)c2ccc(Cl)s2)CC1 | -12 | -3 | -28% | -23% | -2% | 4
C/C(=N\Nc1ccc(Cl)cc1)c1c(O)cc(C)oc1=O | 8 | 2 | -9% | -2% | / | 2
Cc1ccc(C)c(SCC(=O)OC/C(O)=C(\C#N)c2nc3ccccc3[nH]2)c1 | -97* | -1 | ? | ? | -8% | -5
CCN(CC)c1ccc(S(=O)(=O)N2CCOCC2)cc1NC(=O)COC(=O)/C=C/c1ccccc1 | 2 | 6 | ? | 18µM* | 0% | 38
Cc1ccccc1Cn1c(=O)n(CCCC(=O)NCc2ccco2)c(=O)c2ccccc21 | -5 | 3 | ? | ? | -17% | 4
CCC(C)N1C(=O)S/C(=C/c2ccc(N3CCOCC3)cc2C)C1=O (configuration not stated) | 0 | 15 | 23µM* | 21µM* | / | 7
COc1ccc(OC)c(NC(=O)CN(Cc2ccc(F)cc2)C2CCCCC2)c1 | -18 | 14 | 16µM* | ? | / | 26
CC/C=C1/N=C2C(=O)N(C)C(=O)N=C2N(C)N1 | / | / | ? | 0.089µM* | -3% | /
COc1ccc(NC(=O)NCCN2CCc3ccccc3C2)cc1 | -5 | -16 | -8% | -14% | 1% | -83*
Cc1ccc(S(=O)(=O)NCC(=O)NNC(=O)c2ccccc2Cl)cc1C | 15 | 0 | -7% | 2% | / | 3
CC12CN3CC(C)(CN(C1)C3c1cc(Br)ccc1O)C2=O (configuration not stated) | -6 | 1 | ? | 3% | 2% | 1

Assay outcomes as filed in PubChem BioAssay.
